Source: PubChem (National Center for Advancing Translational Sciences (NCATS))
Sampled rows, rich in hits. Any-hit rate of the full collection: about 1.2%.
GLA spleen mod: alpha-galactosidase A (human) modulation | human spleen homogenate, 4MU-alpha-Gal fluorescence, 40 min | Potency, µM (titrated, usually from 80 µM), without a hit: at the highest dose activity change, negative = inhibition, most hits filed as inhibitors | actives 0.008% (n = 240,000) | AID 2107;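 also: potency is read from the fitted curve at half-maximal effect; 0% = enzyme with vehicle and -100% = no enzyme basal signal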
Target sequence (P06280 32-429 limits assumed): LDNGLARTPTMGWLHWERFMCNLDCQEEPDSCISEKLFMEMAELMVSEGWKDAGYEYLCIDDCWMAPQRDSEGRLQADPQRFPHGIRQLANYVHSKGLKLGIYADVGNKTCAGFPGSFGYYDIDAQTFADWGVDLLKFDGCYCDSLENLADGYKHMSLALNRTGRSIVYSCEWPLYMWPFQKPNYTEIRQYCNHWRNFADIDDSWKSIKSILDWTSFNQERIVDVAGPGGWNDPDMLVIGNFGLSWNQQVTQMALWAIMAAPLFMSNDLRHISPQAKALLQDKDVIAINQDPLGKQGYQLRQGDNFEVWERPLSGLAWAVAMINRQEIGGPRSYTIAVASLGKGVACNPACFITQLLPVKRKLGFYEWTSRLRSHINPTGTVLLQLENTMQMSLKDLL
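qHTS titration in buffer at pH 5.0. Alpha-galactosidase activity in spleen homogenate was measured via 4-methylumbelliferone release from 1 mM fluorogenic substrate after 40 min at 37C and a pH 10 stop. AC50 came from Hill fits of control-normalized data.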
HTT cytoprotect: Huntington cell model cytoprotection by ATP luminescence. PC12 HTT-Q103 induced, cytoprotection, ATP luminescence, 40 h. Potency, µM (highest dose often 56.4 µM), for the others: cytoprotection (ATP increase), usual class: activators. actives 0.14% (n = 230,000); also: potency is read from the fitted curve at half-maximal effect; % of control where 0% means no effect; nearly all actives have a fitted effect of over 45% in size
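ATP quantification (ATPlite) reports survival of PC12 cells in which tebufenozide, 100 nM final, switches on Htt exon 1 with 103 glutamines linked to GFP; compounds are titrated.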
HttQ103 aggreg: mutant huntingtin aggregation inhibition; actives 1.1% (n = 220,000); AID 1688; Potency, µM (series often up to 46.1 µM), for the others: at the top dose activity change, negative = inhibition, most hits filed as inhibitors; PC12 HttQ103-GFP aggregates, Acumen cytometry, 40 h; also: potency is read from the fitted curve at half-maximal effect; % is scaled to controls: 0 for no effect and ±100 for the full control effect; nearly all actives have a fitted effect of over 60% in size
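Steps: seed 1500 PC12 HTTQ103-GFP cells/well; add tebufenozide, 100 nM final; add compound titration; add ATPLite reagent; quantify GFP aggregates by laser scanning cytometry.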
ERK EGF inh: inhibitors of EGF-stimulated ERK signaling pathway | HEK293-V1b, EGF-stimulated phospho-ERK AlphaScreen | Potency, µM (series often up to 11.5 µM), inactives show top-dose activity change, negative = inhibition, most hits filed as inhibitors | actives 0.41% (n = 130,000) | AID 1454;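 also: potency is read from the fitted curve at half-maximal effect; plate controls were stimulated vehicle wells for no effect and unstimulated vehicle basal for full effect; nearly all actives have a fitted effect of over 55% in size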
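HEK293 cells stably expressing V1b receptor, serum-reduced (1% FBS) overnight, pretreated 30 min with compound, then stimulated 5 min with 25 nM EGF; phospho-ERK detected by AlphaScreen SureFire. AC50 from Hill fits, normalized to DMSO and EGF.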
GLA inh pH 4.5: blocks human alpha-galactosidase A at pH 4.5. 230,000 tested, under 10 active. purified enzyme, 4-MU-alpha-Gal fluorescence, pH 4.5. P06280. activity change, negative = inhibition, % at 105 µM;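 also: 0% = full activity with enzyme and -100% = basal without enzyme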
Numbers without * were called inactive; u = inconclusive; x = no result given; ! = repeats disagree; [ ] = another dose, or the depositor's remark. Calls follow the shape of the dose curve; as a rule, active = well fitted curve in the direction sought with a large enough effect; inconclusive = small, poorly fitted or top-dose-only effect, or another doubt; inactive = no such curve, though single readings can be large; an effect the other way counts as inactive or inconclusive.

SMILES	GLA spleen mod	HTT cytoprotect	HttQ103 aggreg	ERK EGF inh	GLA inh pH 4.5
COc1ccc(-c2nc3cnc(OCc4ccccc4)nc3n(CCC#N)c2=O)cc1	-4%	u	x	x	x
COC(=O)c1c(NC(=O)c2ccc(OC(C)C)cc2)sc2c1CC(C)(C)NC2(C)C	u	-23%[10 µM]	1%[9.22 µM]	28µM*	u
O=C1CSC(=S)N1/N=C/c1cccnc1	1%	x	0.89µM*	-3%[57.5 µM]	-5
C/C=C/c1ccc(OC(C)[C@@H](O)c2ccc(O)c(OC)c2)c(OC)c1 (some centres undefined)	-11%	u	x	5%	-1
O=C(Nc1ccccc1)c1cc2ccccc2c(=O)s1	-4%	x	11µM*	13%	-13
COc1cccc(C2=Nn3c(nnc3-c3ccccc3OC)SC2)c1	2%	x	x	x	x
CCCn1c(NCc2cc(OC)ccc2OC)nc2ccccc21	3%	-15%[0.074 µM]	20µM*	x	-3
O=C(NC1CCCC1)c1cc2c(ccc3ccccc32)o1	2%	-38%	11µM*	x	-7
C=CS(=O)(=O)c1ccc(Oc2ccc(S(=O)(=O)C=C)cc2)cc1	-6%	11%[10 µM]	x	13µM*	-1
O=Cc1ccccc1OCCOc1ccccc1C=O	-2%	-24%[10 µM]	35µM*	-3%	-2
Cc1[nH]n(-c2ccccc2)c(=O)c1N=Nc1nccs1	3%	-33%	11µM*	x	1
Fc1cccc2sc(Nc3nnc(-c4ccccc4)o3)nc12	5%	-6%[1.9 µM]	11µM*	-5%	7
COc1cc(OC)cc(C(=O)Oc2c(CN3CCOCC3)cc(Cl)c3cccnc23)c1	0%	-76%[10 µM]	4.5µM*	2%[57.5 µM]	-21
C/C(=N\NC(=O)C(C)Oc1ccc([N+](=O)[O-])cc1)c1ccccn1 (centres undefined)	8%	-71%	10µM*	x	-1
Cc1ccc(-c2cn(-c3ccccc3)c3[n+]2CCCS3)cc1	-4%	-84%[10 µM]	1.8µM*	5%	-11
NS(=O)(=O)c1ccc(Oc2ccc(S(N)(=O)=O)cc2)cc1	2%	x	u	-10%	-15
O[C@@H]1CO[C@H]2[C@@H]1OC[C@@H]2O	x	-8%	-18%	x	x
O=[N+]([O-])c1ccc(O)c2cccnc12	-2%	-3%	9%	-1%	-10
O=C(N/N=C/c1cc2c(cc1Cl)OCO2)c1ccc2c(c1)OCCO2	5%	-3%[10 µM]	-1%[9.22 µM]	3%[57.5 µM]	1
COc1cc2c3nnc(-c4ccc(F)cc4)c-3cn(Cc3ccccc3F)c2cc1OC	1%	-121%	7.1µM*	2%	-5
OC(C#Cc1ccccn1)c1cccs1 (centres undefined)	-11%	6%	5µM*	x	-3
CC(C)Nc1nc(-c2ccncc2)nc(-c2ccc(Cl)cc2)c1C#N	-12%	-32%	4%	-4%	12
CCCCC(=O)Nc1nc(C)c(-c2csc(Nc3ccccc3OC)n2)s1	-1%	-43%	u	x	5
CC(=O)OCC(NC(=O)C1CCCN1C(=O)OC(C)(C)C)C1OC(n2ccc(=O)[nH]c2=O)C(OC(C)=O)C1OC(C)=O (centres undefined)	1%	x	x	x	x
O=S(=O)(CCC(F)=C(F)F)c1nnnn1C1CCCCC1	-4%	4µM*	x	-9%	-8
SMILES	GLA spleen mod	HTT cytoprotect	HttQ103 aggreg	ERK EGF inh	GLA inh pH 4.5
COC(=O)C1=C(N)Oc2cc(C)n(C)c(=O)c2C1c1ccc(Cl)cc1 (centres undefined)	3%	23%[0.074 µM]	11µM*	x	-15
CCn1c(Cl)c(C=O)s/c1=N\S(=O)(=O)c1ccccc1	-5%	-97%[10 µM]	1.4µM*	18µM*	3
COc1ccc(Nc2ccc(S(=O)(=O)N3CCCCC3)cc2[N+](=O)[O-])cc1OC	0%	x	-14%	u	1
NC(=O)n1c(O)c(C(=O)c2cccs2)c2cc(Cl)ccc21	-24%	x	11µM*	x	x
CN(C)c1ccc(-c2cncnc2NCc2cccs2)cc1	-11%	3%	x	u	-1
O=c1[nH]ncc2ccccc12	4%	-48%	x	x	x
N#CCCCS(=O)(=O)c1nnnn1-c1ccc(F)cc1Br	-4%	7.1µM*	x	-17%	1
Cc1ccccc1Cn1nc(C)c(NC(=O)c2cc(CC(C)C)on2)c1C	-3%	8%[10 µM]	-1%[9.22 µM]	1%[57.5 µM]	-5
COc1ccc(CC(=O)Nc2ccc3c(c2)CCC3)cc1OC	-14%	2%	13µM*	x	-5
COc1ccc(/C(C)=N/NC(=O)CNC(=O)C2COc3ccccc3O2)c(OC)c1 (centres undefined)	5%	-5%[10 µM]	0%[9.22 µM]	-12%[57.5 µM]	-1
Cc1c(CNC2CCCC2)c(C(=O)O)c(C)n1Cc1ccccc1	-2%	115%[10 µM]	0.79µM*	-1%	-2
O=C(OC(c1ccccc1)c1nccc2ccccc12)c1cc([N+](=O)[O-])cc([N+](=O)[O-])c1 (centres undefined)	-13%	0%[10 µM]	29%	16µM*	4
Cc1ccc(S(=O)(=O)c2c(N)n(Cc3ccco3)c3nc4ccccc4nc23)cc1C	u	-11%	13µM*	x	2
CC[C@@]1(O)C(=O)COc2c1cc1n(c2=O)Cc2c-1nc1cccc(C(C)C)c1c2[Si](C)(C)C	u	-100%	x	-1%	11
CSCC[C@H](NC(=O)[C@H](CC(C)C)NC(=O)CNC(=O)[C@H](Cc1ccc(O)cc1)NC(=O)[C@H](Cc1ccccc1)NC(=O)[C@H](CCCCN)NC(=O)[C@H](CC(N)=O)NC(=O)[C@@H]1CCCN1C(=O)[C@H](CC(=O)O)NC(=O)[C@H](C)NC(=O)[C@@H]1CCC(=O)N1)C(N)=O	-8%	x	x	x	x
COP1(=O)CC(O)C(O)C(COCc2ccccc2)O1 (centres undefined)	8%	x	x	x	x
CSc1cccc(NC(=O)/C=C/c2cccc(Cl)c2)c1	12%	x	16µM*	9%	-11
Cn1c(=O)c(-c2cc(Br)ccc2N)nc2ccccc21	1%	-4%[10 µM]	13µM*	x	-8
COc1cccc(/C=N/NC(=O)CNC(=O)c2ccc3c(c2)OCCO3)c1O	-11%	0%[10 µM]	35µM*	4%	-2
C/C=C\C1=C(CO)[C@H](O)[C@H]2OC2[C@@H]1O (some centres undefined)	-2%[17.5 µM]	-21%[10 µM]	x	x	x
Brc1ccc2c(c1)OCCOCCOc1cc(Br)ccc1OCCOCCOCCO2	-3%	-17%[10 µM]	25µM*	x	-8
CCN1c2ccccc2N(C)C1(C)c1ccccc1 (centres undefined)	4%	16%[10 µM]	13µM*	-12%	8
COc1cc(OC)cc(-c2sc3ccccc3c(=O)c2I)c1	-7%	u	x	x	-10
COc1cc(CC(=O)Nc2ccc(Cl)c(C(F)(F)F)c2)cc(OC)c1OC	-14%	22%[10 µM]	10µM*	0%	5
C/C(=N\N1C(=O)c2ccccc2NC1c1ccccc1)c1ccccc1O (centres undefined)	3%	x	x	4%	8
CC(C)=CCC[C@](C)(O)C1CC=C(C)CC1 (some centres undefined)	18%	-52%	-1%	4%	0
CC(=O)OCC1OC(C#Cc2ccc(C(C)(C)C)cc2)C=CC1OC(C)=O (centres undefined)	19%[17.5 µM]	u	x	x	x
CCCCCCCCCCCCCCCC(=O)NC(C)C(=O)O (centres undefined)	-8%	2%	x	4%	7
